Source: PubChem BioAssay
PG9 binder = small molecules binding HIV-1 gp120 antibody PG9. TR-FRET gp120-PG9 antibody binding. inhibition, % at 6.7 µM. actives 0.43% (n = 360,000). AID 624416; in the data active means inhibition above about 8.5%
rCAG RNA binder = r(CAG) repeat RNA binding | TO-PRO-1 dye displacement fluorescence | inhibition, % at 3 µM | actives 1.3% (n = 370,000) | AID 651821;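 active means inhibition above the plate cutoff, the mean of all test compounds on that plate plus 3 SD, cut at about 35% in these data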;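 further: 0% = DMSO alone and 100% = 100 µM mitoxantrone as full dye displacement; higher means more dye released from RNA so lower well fluorescence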
ABCB6 inh 2 = inhibitors of human ABC transporter ABCB6; Q9NP58; K562-ABCB6 porphyrin accumulation, flow cytometry, 1 h; active compounds read low; fluorescence ratio to DMSO, % at 10 µM; actives 0.19% (n = 360,000); AID 602162;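 active means fluorescence ratio to DMSO below 75%, the collection mean minus 3 SD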;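 further: signal is porphyrin accumulated inside mitochondria; 100% equals median channel fluorescence of DMSO control wells; lower ratio means ABCB6 inhibition with less porphyrin fluorescence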
Target sequence (Q9NP58 whole entry, looked up): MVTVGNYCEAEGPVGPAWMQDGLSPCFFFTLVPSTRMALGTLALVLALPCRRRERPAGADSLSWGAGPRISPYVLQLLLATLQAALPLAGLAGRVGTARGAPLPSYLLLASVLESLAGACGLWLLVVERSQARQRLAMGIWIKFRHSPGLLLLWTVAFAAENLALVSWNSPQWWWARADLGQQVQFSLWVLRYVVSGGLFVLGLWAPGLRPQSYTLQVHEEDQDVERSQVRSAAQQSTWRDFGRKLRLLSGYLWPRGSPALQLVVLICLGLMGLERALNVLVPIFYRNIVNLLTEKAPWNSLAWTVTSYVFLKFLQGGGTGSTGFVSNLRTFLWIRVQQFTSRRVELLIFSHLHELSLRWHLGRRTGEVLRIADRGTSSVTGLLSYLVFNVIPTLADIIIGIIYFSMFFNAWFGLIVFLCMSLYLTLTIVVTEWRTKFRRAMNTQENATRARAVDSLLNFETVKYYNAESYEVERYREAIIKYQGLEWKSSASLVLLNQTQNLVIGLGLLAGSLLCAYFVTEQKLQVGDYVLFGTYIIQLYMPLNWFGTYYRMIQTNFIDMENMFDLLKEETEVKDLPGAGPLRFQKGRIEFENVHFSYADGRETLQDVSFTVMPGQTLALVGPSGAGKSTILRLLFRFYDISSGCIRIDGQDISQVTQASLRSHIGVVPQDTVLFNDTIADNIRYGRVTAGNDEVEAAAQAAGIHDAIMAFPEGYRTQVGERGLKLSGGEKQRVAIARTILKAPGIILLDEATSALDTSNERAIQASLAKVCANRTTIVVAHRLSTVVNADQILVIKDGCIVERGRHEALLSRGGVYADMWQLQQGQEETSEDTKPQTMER
Granule exo inh = lytic granule exocytosis inhibition | inhibition, % at 10 µM | actives 0.66% (n = 360,000) | TALL-104 LAMP-1 surface exposure, flow cytometry; cells stimulated with thapsigargin and PMA;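 active means inhibition above about 55%, limit read from the data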
PG9 binder conf = confirmation of small molecules binding HIV-1 gp120 antibody PG9; TR-FRET PG9 antibody binding, biochemical; inhibition, % at 6.7 µM; actives 90% (n = 1,500); shares compounds with PG9 binder; in the data active means inhibition above about 9%
PGV04 counter = binds control antibody PGV04 in PG9 binder counter-screen; shares compounds with PG9 binder; TR-FRET PGV04 antibody-gp120 binding, biochemical; inhibition, % at 6.7 µM; actives 95% (n = 1,500); in the data active means inhibition above about 9.5%
Exocytosis CP01 = lytic granule exocytosis inhibition. shares compounds with Granule exo inh. TALL-104 cells, LAMP-1 externalization, flow cytometry; stimulated with PMA plus thapsigargin. inhibition, % at 10 µM. actives 11% (n = 1,500). AID 651954; in the data active means inhibition above about 60%;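 further: 0% = stimulated vehicle wells and 100% = unstimulated wells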
rCAG binder conf = r(CAG) RNA repeat binding, confirmation. actives 70% (n = 4,300). inhibition, % at 3 µM. TO-PRO-1 dye displacement fluorescence. shares compounds with rCAG RNA binder;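 active means inhibition above a per-plate cutoff, the mean inhibition of sample wells plus 3 SD, cut at about 35% in these data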;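 further: loss of TO-PRO-1 fluorescence as compound displaces dye from 1x1 AA loop RNA; 0% = DMSO only wells and 100% = 100 µM mitoxantrone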
dCAG dye counter = DNA CAG dye complex inhibition counter-screen; shares compounds with rCAG RNA binder; d(CAG) DNA oligo TO-PRO-1 dye displacement, fluorescence; inhibition, % at 3 µM; actives 94% (n = 4,300); AID 652068;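 active means inhibition above its plate's cutoff, the mean test-well inhibition plus 3 SD, cut at about 4.8% in these data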;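 further: 0% = DNA dye mix with DMSO and 100% = 100 µM mitoxantrone; hits displace the dye from DNA and so lower well fluorescence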
* marks the source's active call; other numbers are inactive results; x = no result given. Hits are enriched below; roughly 2.5% of the tested compounds scored in any of these assays.

SMILES	PG9 binder	rCAG RNA binder	ABCB6 inh 2	Granule exo inh	Exocytosis CP01	others
O=C(O)c1ccc(S(=O)(=O)NCc2cccnc2)cc1	0.4	4.6	100.0	1.8	x
COc1ccc2c(c1)oc(=O)c1c3ccccc3[nH]c21	13.2*	10.2	94.0	-1.0	x	PG9 binder conf=8.9*;PGV04 counter=20.9*
C#CCOCCOCCOCCNc1nc(N2CCN(C(=O)[C@H](CCCCN)n3cc([C@@H](N)[C@H](C)CC)nn3)CC2)nc(N2CCN(C(=O)[C@H](CCC(=O)O)n3cc([C@@H](N)CCSC)nn3)CC2)n1	-0.5	1.3	103.0	-4.7	x
C#CCn1c(=NC(=O)c2ccco2)sc2cccc(Cl)c21	16.3*	-2.4	96.0	-5.0	x	PG9 binder conf=16.0*;PGV04 counter=45.5*
C/C(=N/NC(=O)C1COc2ccccc2O1)c1ccc(Br)s1 (configuration not stated)	-2.0	-0.6	94.0	-4.2	x
CCOC(=O)c1c(NC(C)=O)sc2c(O)cccc12	0.5	12.2	95.0	-1.8	x
CCNC(=O)c1cccc(NC(=O)CN2C(=O)NC3(CCCCC3)C2=O)c1	1.0	-3.6	100.0	4.6	x
Cc1ccc2cccc(NC(=O)c3ccc(Br)o3)c2n1	0.5	4.4	97.0	89.1*	-4.2
COc1cc(Sc2ccc(C)cc2)c(OC)cc1N	0.8	2.6	103.0	93.7*	-12.2
CC(=O)Nc1sc(C)c(C)c1C(=O)OCC(=O)Nc1ccc(S(N)(=O)=O)cc1	9.6*	0.9	104.0	-14.2	x	PG9 binder conf=12.6*;PGV04 counter=23.3*
O=C(Nc1nnc(-c2ccccc2Cl)o1)c1ccco1	-2.4	2.3	99.0	-3.3	x
O=C1CCCC2=C1[C@@]1(O[C@H]3C=CC=CN23)C(=O)N(c2ccccc2)c2ccccc21	1.2	7.5	x	x	x
NC(=O)c1cc(N=Nc2c(N)[nH]n(-c3c(Cl)cc(Cl)cc3Cl)c2=O)ccc1Cl	-5.2	7.3	105.0	-2.4	x
CCOc1cc(CNC(C)(C)CO)cc(Br)c1OCc1ccc(Cl)cc1Cl	-0.2	2.5	83.0	66.5*	35.4
Cc1ccc(Cc2c(-c3ccc(C#N)cc3)nc3ccc(Br)cn23)cc1	6.2	15.2	92.0	-8.4	x
COCc1cc(C)nc(Nc2ccc(C)c(C)c2)c1C#N	30.7*	2.1	98.0	2.0	x	PG9 binder conf=29.4*;PGV04 counter=46.1*
Cc1ccc(C)n1-c1nn(S(=O)(=O)c2ccccc2)c2cccc(F)c12	-1.0	-0.1	99.0	56.2*	-11.6
CCCn1cnc2c(sc3nc4c(cc32)CSC(C)(C)C4)c1=O	0.2	-1.8	102.0	1.0	x
CCOc1ccc(C=Nn2c(-c3ccc(F)cc3)n[nH]c2=S)cc1	x	25.3	x	x	x
Oc1c(I)cc(I)c2cccnc12	0.5	17.0	98.0	73.9*	-14.0
Cc1ccc(CNC(=O)c2cc3c(s2)CN(Cc2ccccc2)C3)cc1	17.9*	-4.3	93.0	0.4	x	PG9 binder conf=19.6*;PGV04 counter=21.4*
CCc1c(O)nc(SCC(=O)Nc2c(C)cccc2C)n(-c2ccc(F)cc2)c1=O	-1.8	-0.5	99.0	0.6	x
C[C@H](NC(=O)Nc1ccc2c(c1)OCCO2)C(=O)O	0.2	-1.4	103.0	100.9*	-16.2
COc1ccc(CC(=O)NCC2CCCN(Cc3ccc(F)cc3F)C2)cc1 (configuration not stated)	-0.5	-6.0	98.0	2.8	x
COc1ccccc1NS(=O)(=O)c1cc(NC(=O)c2ccncc2)ccc1N1CCCC1	-0.1	4.3	103.0	0.9	x
CC(C)CCOc1ncnc2c1sc1nc3c(cc12)CSC(C)(C)C3	26.0*	1.1	92.0	4.8	x	PG9 binder conf=5.1;PGV04 counter=28.6*
